Data on 40 molecules can be found in PubChem BioAssay (NCI).

The panel holds about 83,000 compounds, 20% with a hit somewhere; the sample as a whole holds those more often.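 Each cell line was grown in a 96-well plate and treated with one concentration of compound for 48 hours. Values below 10 were considered active.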 A number with no mark means an inactive call. Activity calls are given as the source filed them.

This assay relates to MDA-MB-468 breast. The assay can be described thus: NCI-60 one-dose screen, 48 h (100 = growth as untreated, 0 = no growth, -100 = all killed). Conditions: 10 µM unless noted.
As to `CCN=C1C=CC(=C(c2ccc(N)cc2)c2ccc(N(CC)CC)c(C)c2)C=C1`, the growth is -32.9% (active).

As for `O=c1cc(/C(=C2/C=CC=N2)c2ccc[nH]2)c2cc(Cl)ccc2o1`, the growth was 2.6% (active).

On to `CN(C)CC(=O)Nc1ccc2ncnc(Nc3ccc(Oc4cccc(C(F)(F)F)c4)c(Cl)c3)c2c1`, for which the growth was -2% (active).

`CCOc1ccc(-n2c(-c3cc(OC)c(OC)c(OC)c3)nnc2-c2ccc(OC)cc2N)cc1`: the growth was 1.83% (active).

Consider `C(=C\c1n(Cc2ccc3ccccc3c2)c(-c2ccccc2)c(-c2ccccc2)[n+]1Cc1ccc2ccccc2c1)/c1ccccc1`, for which the growth was -70.8% (active).

In the case of `CCCn1cnc2c1c(=O)n(CCCCC(C)=O)c(=O)n2C`, the growth was 107%.

Turning to `FC(F)(F)c1nc2c(NCc3ccc(-c4ccccc4)cc3)cccc2[nH]1`, the growth was 70.2%.

As to `COc1ccc(C2CC(=O)Oc3c(OC)c4c(c(OC)c32)OCO4)cc1` (stereo not given), the growth is 96.9%.

`CN(C)CCOc1nc2ccccc2c2c1-c1ccc(Cl)cc1C2=O`: the growth is -51.1% (active).

In the case of `OC(CNC1CCCC1)Cn1c2ccccc2c2ccccc21` (stereo not given), the growth is -21.2% (active).

As to `COc1ccc(CCN2C(=O)CCSC2=S)cc1OC`, the growth is 19.8%.

On to `OC(c1ccccc1)(c1ccccc1)C(F)(F)F`, for which the growth is 113%.

On to `CCC(C)(O)Cc1ccc(Cl)cc1` (stereo not given), for which the growth is 101%.

For `CCOC(=O)c1c(NCC(=O)Nc2cccc(Cl)c2)sc2c1CCCC2`, the growth was 73%.

For the molecule `CC(C)C1=NOC(=O)C1=Cc1cn(-c2ccccc2)nc1-c1ccccc1`, the growth is 97.2%.

Consider `O=C(CSc1nc2ccc([N+](=O)[O-])cc2[nH]1)Nc1ccc(F)cc1`, for which the growth was 22.3%.

`COc1cc2c(c3c1c(=O)c1cccc(F)c1n3C)C=CC(C)(C)O2`: the growth is 42.7%.

As for `COc1cc(Cl)cc(-c2nn(C(=O)NS(=O)(=O)c3ccc(Cl)cc3)cc2-c2ccncc2)c1`, the growth is 83.7%.

With `O=C(Nc1ccc(-c2ccnc(Nc3ccc(N4CCOCC4)cc3)n2)cc1)[C@@H]1CCCN1`, the growth is 36.2%.

`COc1ccc(C(=O)c2cc(C)c(OC)c(C)c2)cc1OC(=O)CCl`: the growth was 37.7%.

For `COc1ccc(-c2cnoc2-c2cc(OC)c3c(c2)OCCO3)cc1`, the growth was 20.4%.

As to `Cc1ccc(-c2cc(-c3ccc(C)cc3)nc(NCCNc3ccnc4cc(Cl)ccc34)n2)cc1`, the growth is -93.2% (active).

In the case of `O=C1C(=O)c2ccc(Br)cc2-c2cc(Br)ccc21`, the growth is 0.713% (active).

For `Oc1cc(O)c2c(c1)O[C@H](c1ccc(O)c(O)c1)[C@@H](O)C2`, the growth is 115%.

Turning to `CC1CN(C2CCCCC2)C(=O)NC1=O` (stereo not given), the growth is 108%.

In the case of `O=C1C=CC2(O)OC/C(=C\c3ccccc3)C(O)=C2C1=O` (stereo not given), the growth was 10.3%.

In the case of `COc1ccc(Br)c(/C=C2\SC(=Nc3ccc(O)cc3)NC2=O)c1`, the growth is 85%.

`CC(c1ccccc1)N1C(=O)C(C2SC(=S)N(C(C)c3ccccc3)C2=O)SC1=S` (stereo not given): the growth was 44.2%.

As to `CN(C)CCC=C1c2ccccc2C(C)(C)c2ccccc21`, the growth is 56.6%.

Turning to `O=C(CNS(=O)(=O)Cc1ccccc1)NNc1ccccc1`, the growth was 79.4%.

Consider `Cc1[nH]c(-c2cc(N)ccc2Cl)c2c1C(=O)CCCC2`, for which the growth was -5.42% (active).

Regarding `COCC[C@H]1CCC/C=C/[C@@H]2C[C@H](O)C[C@H]2[C@H](O)/C=C/C(=O)O1`, the growth is -50.7% (active).

On to `CCCC(CCC)NCC(O)c1cc(-c2ccc(C(F)(F)F)cc2)nc(C(F)(F)F)c1` (stereo not given), for which the growth is -91.6% (active).

For `c1ccc2c(-c3c[nH]c4ccccc34)c3c(cc2c1)[nH]c1ccccc13`, the growth was 53.8%.

With `COc1ccc(C(=O)c2sc3nc4c(c(-c5cccnc5)c3c2N)CCCC4)cc1OC`, the growth was 102%.

Take `COc1ccc(-c2nnc(SCC(=O)Nc3ccc(C(=O)/C=C/c4cc(OC)c(OC)c(OC)c4)cc3)n2-c2ccccc2)cc1OC`: the growth is -14.2% [100 µM] (active).

Regarding `O=C(O)CNC(=O)CN1C(=O)c2ccccc2C1=O`, the growth is 106%.

In the case of `Cc1ccc(NCCN(C)CC(C)O)c2c(=O)c3ccc(Cl)cc3sc12` (stereo not given), the growth is -2.72% (active).

In the case of `O=P(O)(O)OC1C(OP(=O)(O)O)C(OP(=O)(O)O)C(OP(=O)(O)O)C(OP(=O)(O)O)C1OP(=O)(O)O.[Cu+2]` (stereo not given), the growth was 85.8%.

For `COc1ccc(C2=NN(/C=C3\SC(=O)NC3=Nc3ccc(F)cc3)C(c3ccc(F)cc3)C2)cc1` (stereo not given), the growth was 101%.
